Measurements: publication PMC5700166
Where a chain is given by its changes, count along the chain named.

Key:
Experiment in all cases: protein-binding microarray (PBM); PBM: ~300 nM protein, 6 mM HEPES pH 7.8, 80 mM KCl, 0.5 mM EDTA, 0.5 mM EGTA, 6% glycerol, 35 ng/ul poly-dIdC, 1% milk, 1 h, room temperature; Ap Aiptasia and Nv Nematostella (sea anemones) / Co Capsaspora / Aq Amphimedon (sponge) / Dm Drosophila / Hu human; RHD is the Rel homology domain; high values mean tight binding
Settings in all cases: dsDNA, one strand shown
GST-Ap-NF-kB RHD = biological target: T1, GST-Ap-NF-kB RHD (Exaiptasia pallida (Aiptasia), UniProt A0A913YAJ5 2-422)
T1 sequence: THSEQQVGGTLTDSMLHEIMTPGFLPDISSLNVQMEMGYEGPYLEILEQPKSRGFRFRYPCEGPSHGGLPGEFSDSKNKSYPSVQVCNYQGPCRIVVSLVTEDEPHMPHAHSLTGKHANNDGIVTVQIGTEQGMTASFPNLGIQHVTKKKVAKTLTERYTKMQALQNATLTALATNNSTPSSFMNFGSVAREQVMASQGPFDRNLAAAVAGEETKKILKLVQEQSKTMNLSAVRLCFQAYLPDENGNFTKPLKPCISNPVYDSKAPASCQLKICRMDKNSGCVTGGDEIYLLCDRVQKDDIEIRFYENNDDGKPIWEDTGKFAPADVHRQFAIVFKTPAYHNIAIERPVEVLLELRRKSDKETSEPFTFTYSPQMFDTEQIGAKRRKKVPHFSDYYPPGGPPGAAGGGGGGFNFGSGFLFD

[1] = biological target: T2, GST-Nv-NF-kB (Cys allele) (Nematostella vectensis, UniProt E5G601 2-411)
T2 sequence: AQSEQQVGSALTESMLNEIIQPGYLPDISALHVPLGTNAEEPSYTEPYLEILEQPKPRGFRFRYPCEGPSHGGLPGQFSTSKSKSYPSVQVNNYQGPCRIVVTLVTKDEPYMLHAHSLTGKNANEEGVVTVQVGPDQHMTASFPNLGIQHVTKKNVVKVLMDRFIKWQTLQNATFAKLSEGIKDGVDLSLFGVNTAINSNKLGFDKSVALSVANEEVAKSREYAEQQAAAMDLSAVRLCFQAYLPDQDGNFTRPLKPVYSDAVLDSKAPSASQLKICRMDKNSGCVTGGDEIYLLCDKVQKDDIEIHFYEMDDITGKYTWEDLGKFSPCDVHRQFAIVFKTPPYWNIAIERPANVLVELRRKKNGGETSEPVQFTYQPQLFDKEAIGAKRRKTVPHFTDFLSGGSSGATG

[2] = biological target: T3, GST-Nv-NF-kB (Ser allele) (Nematostella vectensis, UniProt A7UNT2 2-411)
T3 sequence: T2 sequence with Q21R, C66S, S207N, E215Q, V217A, E225K, A268E, D399E

GST-Co-NF-kB = biological target: T4, GST-Co-NF-kB (Capsaspora owczarzaki, UniProt F1ARL5 200-546)
T4 sequence: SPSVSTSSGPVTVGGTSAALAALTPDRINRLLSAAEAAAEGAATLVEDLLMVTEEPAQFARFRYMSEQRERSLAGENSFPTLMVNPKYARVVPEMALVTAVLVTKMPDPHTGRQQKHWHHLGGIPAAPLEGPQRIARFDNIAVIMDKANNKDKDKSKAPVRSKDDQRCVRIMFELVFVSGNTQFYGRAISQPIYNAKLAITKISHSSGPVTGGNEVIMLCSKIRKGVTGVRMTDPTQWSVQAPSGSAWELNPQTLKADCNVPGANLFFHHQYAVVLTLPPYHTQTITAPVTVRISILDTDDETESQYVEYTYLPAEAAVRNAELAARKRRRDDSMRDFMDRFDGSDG

GST-Dm-Relish = biological target: T5, GST-Dm-Relish (Drosophila melanogaster, UniProt Q94527 99-473)
T5 sequence: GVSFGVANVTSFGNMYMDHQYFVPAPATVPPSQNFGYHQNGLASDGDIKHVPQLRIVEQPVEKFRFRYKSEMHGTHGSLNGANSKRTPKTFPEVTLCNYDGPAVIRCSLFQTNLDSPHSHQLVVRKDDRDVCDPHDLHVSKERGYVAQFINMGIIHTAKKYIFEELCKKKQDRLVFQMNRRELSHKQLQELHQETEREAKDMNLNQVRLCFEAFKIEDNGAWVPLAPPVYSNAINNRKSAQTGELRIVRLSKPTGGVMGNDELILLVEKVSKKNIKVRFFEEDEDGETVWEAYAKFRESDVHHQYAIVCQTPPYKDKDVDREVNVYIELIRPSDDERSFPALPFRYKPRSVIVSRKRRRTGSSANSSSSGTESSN

GST-Aq-NF-kB = biological target: T6, GST-Aq-NF-kB (Amphimedon queenslandica, UniProt A9Y5G7 2-389)
T6 sequence: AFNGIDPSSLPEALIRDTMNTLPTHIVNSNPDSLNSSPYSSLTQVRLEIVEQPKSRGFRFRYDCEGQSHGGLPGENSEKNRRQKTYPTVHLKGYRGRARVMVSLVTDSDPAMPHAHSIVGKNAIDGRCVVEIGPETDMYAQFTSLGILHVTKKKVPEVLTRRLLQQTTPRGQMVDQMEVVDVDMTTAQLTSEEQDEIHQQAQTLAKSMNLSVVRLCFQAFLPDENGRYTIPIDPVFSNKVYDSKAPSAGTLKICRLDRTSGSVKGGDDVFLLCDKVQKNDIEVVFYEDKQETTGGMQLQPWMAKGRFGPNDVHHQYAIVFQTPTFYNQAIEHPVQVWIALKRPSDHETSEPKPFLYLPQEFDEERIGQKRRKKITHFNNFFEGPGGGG

GST-Hu-p50 = GST-Hu-p50 (Homo sapiens, UniProt P19838 7-356)
GST-Hu-p50, sequence (P19838 7-356): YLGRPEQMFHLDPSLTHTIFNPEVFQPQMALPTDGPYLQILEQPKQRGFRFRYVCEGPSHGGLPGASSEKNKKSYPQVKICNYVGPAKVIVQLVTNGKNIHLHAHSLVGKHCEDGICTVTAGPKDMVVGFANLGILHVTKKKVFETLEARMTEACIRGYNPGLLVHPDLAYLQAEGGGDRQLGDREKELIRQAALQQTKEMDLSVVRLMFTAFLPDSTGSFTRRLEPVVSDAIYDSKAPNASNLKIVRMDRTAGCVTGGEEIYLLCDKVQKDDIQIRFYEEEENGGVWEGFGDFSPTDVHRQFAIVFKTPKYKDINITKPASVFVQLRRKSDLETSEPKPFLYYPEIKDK

Sequence	binding signal (GST-Ap-NF-kB RHD)	binding signal [1]	binding signal [2]	binding signal (GST-Co-NF-kB)	binding signal (GST-Dm-Relish)	binding signal (GST-Aq-NF-kB)	binding signal (GST-Hu-p50)
CCGATTAACATCACCCTGGGAAATGATGTTAATCGGGTCTTGATTCGCTTGACGCTGCTG	1.68 z-score	1.49 z-score	1.51 z-score	3.42 z-score	1.08 z-score	1.74 z-score	2.25 z-score
CCGATTAACATCACGGGGGAAACTGATGTTAATCGGGTCTTGATTCGCTTGACGCTGCTG	7.25 z-score	5.82 z-score	8.94 z-score	12.2 z-score	3.91 z-score	4.97 z-score	6.34 z-score
CCGATTAACATCAGGGAAGTTTATGATGTTAATCGGGTCTTGATTCGCTTGACGCTGCTG	4.29 z-score	4.93 z-score	4.78 z-score	2.58 z-score	3.35 z-score	5.26 z-score	3.73 z-score
CCGATTAACATCAAGGGGAAAAATGATGTTAATCGGGTCTTGATTCGCTTGACGCTGCTG	6.62 z-score	8.51 z-score	11 z-score	9.12 z-score	4.24 z-score	6.11 z-score	6.67 z-score
CCGATTAACATCAGGGGGATTACTGATGTTAATCGGGTCTTGATTCGCTTGACGCTGCTG	8.76 z-score	7.64 z-score	8.21 z-score	5.85 z-score	9.03 z-score	6.92 z-score	7.22 z-score
CCGATTAACATCAGGGAGTACCCTGATGTTAATCGGGTCTTGATTCGCTTGACGCTGCTG	5.7 z-score	4.14 z-score	3.49 z-score	1.84 z-score	8.1 z-score	6.66 z-score	3.38 z-score
CCGATTAACATCAGAGCTTCCCCTGATGTTAATCGGGTCTTGATTCGCTTGACGCTGCTG	4.5 z-score	5.06 z-score	5.75 z-score	4.37 z-score	3.56 z-score	4.57 z-score	4.17 z-score
CCGATTAACATCAGGATTACCCATGATGTTAATCGGGTCTTGATTCGCTTGACGCTGCTG	2.92 z-score	2.65 z-score	2.12 z-score	1.67 z-score	2.52 z-score	3.19 z-score	1.83 z-score
CCGATTAACATCAAGGAGTTCCCTGATGTTAATCGGGTCTTGATTCGCTTGACGCTGCTG	3.02 z-score	2.29 z-score	1.06 z-score	1.52 z-score	5.39 z-score	4.24 z-score	2.1 z-score
CCGATTAACATCAGGGGAGTACCTGATGTTAATCGGGTCTTGATTCGCTTGACGCTGCTG	7.52 z-score	5.33 z-score	6.46 z-score	3.7 z-score	7.86 z-score	7.18 z-score	4.93 z-score
CCGATTAACATCAAATACCCCCTTGATGTTAATCGGGTCTTGATTCGCTTGACGCTGCTG	8.01 z-score	6.1 z-score	6.79 z-score	4.41 z-score	6.19 z-score	6.04 z-score	5.85 z-score
CCGATTAACATCAGGGGAATCACTGATGTTAATCGGGTCTTGATTCGCTTGACGCTGCTG	8.92 z-score	8.19 z-score	8.51 z-score	6.78 z-score	10.6 z-score	7.41 z-score	6.51 z-score
CCGATTAACATCAGGTTTCCCCATGATGTTAATCGGGTCTTGATTCGCTTGACGCTGCTG	6.59 z-score	7.14 z-score	8.78 z-score	7.88 z-score	4.69 z-score	5.35 z-score	5.34 z-score
CCGATTAACATCAAAATTCCCAGTGATGTTAATCGGGTCTTGATTCGCTTGACGCTGCTG	3.76 z-score	5.07 z-score	4.98 z-score	4.87 z-score	5.12 z-score	4.23 z-score	4.24 z-score
CCGATTAACATCAAACATTCCCTTGATGTTAATCGGGTCTTGATTCGCTTGACGCTGCTG	2.36 z-score	4.96 z-score	4.25 z-score	1.95 z-score	2.37 z-score	5.41 z-score	3.27 z-score
CCGATTAACATCAAGTAATCCCCTGATGTTAATCGGGTCTTGATTCGCTTGACGCTGCTG	7.36 z-score	7.72 z-score	7.94 z-score	3.88 z-score	7.56 z-score	6.04 z-score	5.93 z-score
CCGATTAACATCAAATTTCCCGTTGATGTTAATCGGGTCTTGATTCGCTTGACGCTGCTG	3.33 z-score	5.71 z-score	5.5 z-score	4.13 z-score	3.24 z-score	5.53 z-score	4.24 z-score
CCGATTAACATCAGGAATCCCCCTGATGTTAATCGGGTCTTGATTCGCTTGACGCTGCTG	10.9 z-score	10.2 z-score	9.39 z-score	5.73 z-score	10.2 z-score	9.58 z-score	7.57 z-score
CCGATTAACATCAAATTTCCCCGTGATGTTAATCGGGTCTTGATTCGCTTGACGCTGCTG	8.33 z-score	9.6 z-score	11.4 z-score	9.87 z-score	7.13 z-score	7.38 z-score	6.52 z-score
CCGATTAACATCAAACAATCCCCTGATGTTAATCGGGTCTTGATTCGCTTGACGCTGCTG	7.46 z-score	7.94 z-score	9.07 z-score	3.49 z-score	5.32 z-score	6.2 z-score	6.29 z-score
CCGATTAACATCACCACCCCCCCTGATGTTAATCGGGTCTTGATTCGCTTGACGCTGCTG	4.06 z-score	3.75 z-score	3.44 z-score	3.56 z-score	4.58 z-score	3.75 z-score	4.06 z-score
CCGATTAACATCAAGGGAATTTATGATGTTAATCGGGTCTTGATTCGCTTGACGCTGCTG	4.54 z-score	7.59 z-score	7.58 z-score	3.54 z-score	4.78 z-score	5.69 z-score	5.62 z-score
